Results filed as inconclusive are left out. This is one part of the list. Calls of active or inactive are those of the source. Calls follow the shape of the dose curve; as a rule, active = well fitted curve in the direction sought with a large enough effect; inconclusive = small, poorly fitted or top-dose-only effect, or another doubt; inactive = no such curve, though single readings can be large; an effect the other way counts as inactive or inconclusive.
Tests used:
[1] = MultiTox-Fluor Cytotoxicity Assay - LYMP1-001 - Live Cells (AID 947); details: LYMP1-001 lymphoblastoid cells, live-cell protease fluorescence viability; series mostly up to 92.2 µM
[2] = Cell Viability - LYMP2-009 (AID 968); details: LYMP2-009 lymphoblastoid cell viability; series mostly up to 92.2 µM; also: nearly all actives have a fitted effect of over 55% in size
[3] = Cell Viability - LYMP2-013 (AID 970); details: LYMP2-013 lymphoblastoid cells viability; series mostly up to 92.2 µM; also: nearly all actives have a fitted effect of over 55% in size
In short: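 Human lymphoblastoid LYMP2-013 cells, 2500/well, treated 24 h at 37 C in complete medium; viability as intracellular ATP by CellTiter-Glo luminescence after 30 min. AC50 from Hill fits of qHTS concentration-response.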

[4] = Cell Viability - LYMP2-015 (AID 971); details: LYMP2-015 lymphoblastoid cell viability; series mostly up to 92.2 µM; also: nearly all actives have a fitted effect of over 55% in size
In short: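 LYMP2-015 human lymphoblastoid cells (2500/well) in complete medium, compound-treated 24 h at 37 C; viability read as cellular ATP by CellTiter-Glo luminescence after 30 min at room temperature. AC50 from Hill-equation fits of qHTS concentration-response data.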

[5] = Cell Viability - LYMP2-002 (AID 977); details: LYMP2-002 lymphoblastoid cell viability, qHTS; series mostly up to 92.2 µM
In short: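 Luminescent ATP readout (CellTiter-Glo, 30 min room temperature) after 24 h compound exposure at 37 C of a human lymphoblastoid line, 2500 cells/well. AC50 values derived by standard Hill fitting of qHTS concentration-response data.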

[6] = Cell Viability - LYMP2-006 (AID 978); details: LYMP2-006 lymphoblastoid cell viability, qHTS; series mostly up to 92.2 µM;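 also: cells exposed to compound for 24 hours; nearly all actives have a fitted effect of over 60% in size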
In short: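 Human lymphoblastoid cells (LYMP2-006), 2500/well in complete medium, were treated with compound for 24 hr at 37 C. Cellular ATP was read by CellTiter-Glo luminescence after 30 min, and AC50 values came from Hill-equation fits of concentration-response data.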

[7] = Cell Viability - LYMP2-007 (AID 979); details: LYMP2-007 lymphoblastoid cell viability; series mostly up to 92.2 µM;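 also: cells exposed to compound for 24 h before reading; nearly all actives have a fitted effect of over 60% in size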
In short: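 Human lymphoblastoid LYMP2-007 cells (2500/well) preincubated 5 h at 37 C, then treated 24 h at 37 C in complete medium. Viability by CellTiter-Glo ATP luminescence after 30 min at room temperature; AC50 from Hill fits.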

[8] = biological target: ATPase family AAA domain-containing protein 5 (Homo sapiens) (UniProt Q96QE3); test: HTS assay for small molecules that inhibit ELG1-dependent DNA repair in human embryonic kidney (HEK293T) cells expressing luciferase-tagged ELG1: Hit Confirmation (AID 624248); details: HEK293T ELG1-luciferase levels, luminescence; cells co-treated with 5-fluorouridine; also: nearly all actives have a fitted effect of over 55% in size
Chain of ATPase family AAA domain-containing protein 5 (Homo sapiens) (Q96QE3 whole entry, looked up, the tested form may be a part): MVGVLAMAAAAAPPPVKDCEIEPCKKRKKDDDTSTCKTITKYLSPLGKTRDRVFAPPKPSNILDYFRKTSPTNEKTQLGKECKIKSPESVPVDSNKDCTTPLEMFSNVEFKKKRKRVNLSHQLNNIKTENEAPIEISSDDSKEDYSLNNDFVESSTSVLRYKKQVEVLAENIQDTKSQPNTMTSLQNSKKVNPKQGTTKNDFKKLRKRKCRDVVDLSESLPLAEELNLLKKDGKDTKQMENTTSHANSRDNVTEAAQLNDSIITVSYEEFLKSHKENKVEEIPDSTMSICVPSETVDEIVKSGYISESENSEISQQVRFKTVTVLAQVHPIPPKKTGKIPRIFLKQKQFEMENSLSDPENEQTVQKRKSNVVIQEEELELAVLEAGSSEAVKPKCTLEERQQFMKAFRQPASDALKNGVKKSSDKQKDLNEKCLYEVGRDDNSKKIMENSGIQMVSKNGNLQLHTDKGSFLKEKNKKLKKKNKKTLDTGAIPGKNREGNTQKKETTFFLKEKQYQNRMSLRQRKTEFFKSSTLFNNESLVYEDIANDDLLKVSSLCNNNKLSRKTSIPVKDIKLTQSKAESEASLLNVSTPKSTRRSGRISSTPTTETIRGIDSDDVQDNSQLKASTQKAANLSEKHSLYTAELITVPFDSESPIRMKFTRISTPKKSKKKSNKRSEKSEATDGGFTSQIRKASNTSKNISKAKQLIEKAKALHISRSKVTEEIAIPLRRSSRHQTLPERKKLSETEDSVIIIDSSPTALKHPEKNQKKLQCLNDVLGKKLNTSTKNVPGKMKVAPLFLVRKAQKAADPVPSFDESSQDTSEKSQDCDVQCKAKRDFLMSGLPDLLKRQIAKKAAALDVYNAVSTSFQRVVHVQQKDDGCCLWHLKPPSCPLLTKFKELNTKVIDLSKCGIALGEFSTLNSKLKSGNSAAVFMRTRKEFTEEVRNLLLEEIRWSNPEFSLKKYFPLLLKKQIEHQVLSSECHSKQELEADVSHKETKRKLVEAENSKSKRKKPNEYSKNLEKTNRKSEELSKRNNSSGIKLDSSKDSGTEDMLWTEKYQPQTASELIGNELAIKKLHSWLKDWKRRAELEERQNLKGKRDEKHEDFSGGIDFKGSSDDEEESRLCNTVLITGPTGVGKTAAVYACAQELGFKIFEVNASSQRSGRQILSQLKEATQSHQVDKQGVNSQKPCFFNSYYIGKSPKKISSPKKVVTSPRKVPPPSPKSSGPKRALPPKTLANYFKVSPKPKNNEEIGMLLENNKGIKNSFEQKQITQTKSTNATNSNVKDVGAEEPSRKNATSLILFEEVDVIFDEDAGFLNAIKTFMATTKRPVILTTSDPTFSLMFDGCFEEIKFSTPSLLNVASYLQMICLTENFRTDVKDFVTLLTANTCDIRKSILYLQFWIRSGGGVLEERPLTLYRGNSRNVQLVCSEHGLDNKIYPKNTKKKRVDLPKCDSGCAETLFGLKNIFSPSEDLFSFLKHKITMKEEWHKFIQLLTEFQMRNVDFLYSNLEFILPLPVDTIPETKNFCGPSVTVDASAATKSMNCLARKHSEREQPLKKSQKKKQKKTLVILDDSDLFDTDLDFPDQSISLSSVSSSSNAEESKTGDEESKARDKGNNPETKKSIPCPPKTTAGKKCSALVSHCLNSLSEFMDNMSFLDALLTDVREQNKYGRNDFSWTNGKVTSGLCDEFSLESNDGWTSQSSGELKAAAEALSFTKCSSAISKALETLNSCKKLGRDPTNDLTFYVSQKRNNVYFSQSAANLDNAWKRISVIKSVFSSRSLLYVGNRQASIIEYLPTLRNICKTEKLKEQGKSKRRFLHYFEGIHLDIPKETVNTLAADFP
Excerpt: (§1) Cancer cells divide rapidly compared to normal cells in the body. During cell division, cancer cells need to duplicate their genome by DNA replication. The failure of genome duplication leads to cancer cells' death. Therefore, inhibitors of DNA replication could specifically kill cancer cells. Based on this concept, many chemotherapeutic agents were developed and have been used to treat cancer patients. However, there are a limited number of agents available in the clinical setting, and some of those that do exist have low efficacy and severe side effects. Therefore, if we can find the compounds that effectively block DNA replication either by directly damaging DNA or by inhibiting other cellular mechanisms, the options for cancer treatment will be broadened. With this in mind, we developed a quantitative high-throughput ELG1-luciferase reporter gene assay. Small molecules that specifically block ELG1 function in response to DNA damage can be identified by monitoring the suppression of luciferase activity. […]
For genotoxicity screening, 2,000 cells in 4 uL/well were dispensed into white, solid-bottom 1536-well plates using a solenoid-based dispenser. […] 5 ul ONE-Glo (Promega) was then added to each plate and following a 30 min incubation at room temperature, luciferase activity was quantified on a ViewLux CCD-based plate reader.

[9] = biological target: ATPase family AAA domain-containing protein 5 (Homo sapiens) (UniProt Q96QE3); test: qHTS screen for small molecules that inhibit ELG1-dependent DNA repair in human embryonic kidney (HEK293T) cells expressing luciferase-tagged ELG1: Hit Confirmation using MMS Stimulated ELG1 (AID 624249); details: HEK293T luciferase-tagged ELG1 level; also: nearly all actives have a fitted effect of over 60% in size
Excerpt: as §1
ELG1-luc HEK293T cells will be seeded in 1536-well plates at a density of 2,000 cells/well. […] 16 hours following the addition of the compounds, luciferase activity will be measured using Amplight reagent.

[10] = qHTS screen for small molecules that inhibit ELG1-dependent DNA repair: Hit Confirmation with MMS Viability (AID 624251); details: Cell viability with MMS;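 also: ELG1-luc HEK293T cells co-treated with 10 µM MMS; viability read 16 h after compound addition; nearly all actives have a fitted effect of over 60% in size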
Excerpt: as §1
ELG1-luc HEK293T cells will be seeded in 1536-well plates at a density of 2,000 cells/well. […] 16 hours following the addition of the compounds, cell viability will be measured using Cell Titer Glo.

Measured: Potency
Potency is read from the fitted curve at half-maximal effect.

O=C1C(Cl)=C(Cl)C(=O)C(Cl)=C1Cl
active: [1] 39.8 µM | [2] 20 µM | [3] 31.6 µM | [4] 39.8 µM | [5] 25.1 µM | [6] 31.6 µM | [7] 15.8 µM

C[C@@]12CC[C@H]3[C@@H](CC[C@]4(O)C[C@H](O)CC[C@@]34C=O)[C@]1(O)CC[C@@H]2C1=CC(=O)OC1
active: [8] 1.07 µM | [9] 0.756 µM | [10] 1.07 µM
